Screens as filed in PubChem.
GLA inh pH 4.5: alpha-galactosidase A (human) inhibition, pH 4.5; activity change, negative = inhibition, % at 105 µM; 230,000 tested, under 10 active; purified enzyme, 4-MU-alpha-Gal fluorescence, pH 4.5; AID 1467;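 also: 0% = full activity with enzyme and -100% = basal without enzyme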
PNC inhibitor: inhibitors of perinucleolar compartment assembly; hit rate 3.1% among 140,000; AID 2417; PC3M PTB-GFP, PNC prevalence imaging, 16 h; stronger effect = lower value; activity change (PNC), negative = inhibition, % at 10 µM;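 active = readout at or below -70, meaning at least 70% loss of cells showing the perinucleolar compartment, a nuclear body marking cancer cells; inconclusive = readout between -30 and a set limit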;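 also: plate controls were DMSO wells for no effect and camptothecin positive control wells for full effect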
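PC3M cells stably expressing PTB-GFP, 750–1000 cells/well, treated 16 h at 37 °C with compound (23 nl of library stock), in duplicate. After paraformaldehyde fixation and Hoechst stain, imaged at 20x; PNC prevalence scored by image analysis.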
ALDH1A1 inh: blocks purified human ALDH1A1 activity. hit rate 7.3% among 220,000. AID 1030. Potency, µM (titrated, usually from 75.3 µM), inactives show at the highest dose activity, negative = inhibition, most hits filed as inhibitors. Purified ALDH1A1, NADH fluorescence, propionaldehyde substrate; active = well fitted inhibition curve with a large enough effect, not every such curve was filed as active; inconclusive = small, poorly fitted or top-dose-only effect, or another doubt; inactive = no such curve, though single readings can be large or run the other way;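 also: potency is read from the fitted curve at half-maximal effect; plate controls were no enzyme wells and a reference inhibitor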
HPGD block: HPGD (human) dehydrogenase inhibition; hit rate 4.3% among 150,000; P15428; Potency, µM, for inactives: at the highest dose activity change, negative = inhibition, hits mostly inhibitors; purified HPGD, NADH fluorescence kinetic, PGE2 substrate; active = well fitted inhibition curve with a large enough effect, not every such curve was filed as active; inconclusive = small, poorly fitted or top-dose-only effect, or another doubt; inactive = no such curve, though single readings can be large or run the other way; also: potency is read from the fitted curve at half-maximal effect
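NADH formation kinetics: reaction with 30 uM PGE2 and 1 mM NAD+ (final), 20 nM enzyme, Tris-HCl pH 8 with Tween 20, after 15 min compound preincubation at room temperature. Fluorescence change, last versus first of five reads.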
ALOX12 inhib: inhibitors of human 12-lipoxygenase (ALOX12). P18054. purified 12-hLO, xylenol orange hydroperoxide absorbance. Potency, µM (highest dose often 57.1 µM), without a hit: at the highest dose activity change, negative = inhibition, hits mostly inhibitors. hit rate 0.12% among 150,000; also: potency is read from the fitted curve at half-maximal effect; nearly all actives have a fitted effect of over 55% in size
Target sequence (P18054 whole entry, looked up): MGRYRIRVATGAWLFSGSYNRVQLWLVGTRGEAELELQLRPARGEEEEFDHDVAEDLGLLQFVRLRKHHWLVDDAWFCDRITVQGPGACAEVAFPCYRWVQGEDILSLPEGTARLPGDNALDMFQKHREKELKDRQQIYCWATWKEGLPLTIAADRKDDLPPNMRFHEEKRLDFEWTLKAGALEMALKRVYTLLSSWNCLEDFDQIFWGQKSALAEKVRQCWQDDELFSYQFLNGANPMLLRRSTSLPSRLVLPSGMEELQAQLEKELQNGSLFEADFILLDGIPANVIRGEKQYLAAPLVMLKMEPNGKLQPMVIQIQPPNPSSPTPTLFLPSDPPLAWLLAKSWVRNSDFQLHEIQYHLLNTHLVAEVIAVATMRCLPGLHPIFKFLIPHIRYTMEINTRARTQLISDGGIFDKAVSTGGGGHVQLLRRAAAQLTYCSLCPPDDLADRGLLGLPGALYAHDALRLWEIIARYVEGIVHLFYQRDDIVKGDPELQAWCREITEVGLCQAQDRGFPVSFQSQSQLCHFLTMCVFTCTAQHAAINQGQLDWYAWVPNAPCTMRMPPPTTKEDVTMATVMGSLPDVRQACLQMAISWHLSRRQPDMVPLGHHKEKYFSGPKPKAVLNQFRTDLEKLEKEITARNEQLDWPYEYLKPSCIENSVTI
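Hydroperoxide output read as Fe(III)-xylenol orange absorbance, 573-to-405 nm ratio, after 30 min reaction with 40 uM arachidonic acid. Enzyme: 150 nM purified human 12hLO, 15 min compound preincubation; 25 mM Hepes pH 7.0, room temperature.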
aGal spleen mod: inhibitors or activators of human alpha-galactosidase in spleen homogenate. Potency, µM (series often up to 80 µM), inactives show at the highest dose activity change, negative = inhibition, actives largely listed as inhibitors. hit rate 0.008% among 240,000. P06280. human spleen homogenate, 4MU-alpha-Gal fluorescence, 40 min;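 also: potency is read from the fitted curve at half-maximal effect; 0% = enzyme with vehicle and -100% = no enzyme basal signal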
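Spleen homogenate 1 ug + cpd (titration) + 4-MU-alpha-D-galactopyranoside 1 mM; 37C 40 min; 50 mM citrate/phosphate pH 5.0, 0.01% Tween-20; stop pH 10; fluorescence 365/440; AC50 via Hill.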
Active calls of the source: *; u = inconclusive; x = no result shown; [ ] = remark or other dose. An excerpt weighted towards active compounds, which were near 10% of everything screened. Unless noted, calls follow the shape of the dose curve; as a rule, active = well fitted curve in the direction sought with a large enough effect; inconclusive = small, poorly fitted or top-dose-only effect, or another doubt; inactive = no such curve, though single readings can be large; an effect the other way counts as inactive or inconclusive. Unless noted, % is scaled to controls: 0 for no effect and ±100 for the full control effect.

SMILES	GLA inh pH 4.5	PNC inhibitor	ALDH1A1 inh	HPGD block	ALOX12 inhib	aGal spleen mod
COc1ccc(-c2ccc(SCC(=O)c3ccc(F)cc3)nn2)cc1OC	-4.6	x	15.8µM*	x	x	-0.6%
CCCCOc1ncnc2c1[nH]c1ccc(C)cc12	-7.2	x	-2.0%	x	x	-0.8%
CCOc1cc2[nH]c(=S)n(CC3CCCO3)c(=O)c2cc1OCC (stereo not drawn)	2.1	-0.7	2.51µM*	-9.9%	-2.4%	-7.0%
CCOc1ccc2[nH]c(=O)c(CN(CCO)C(c3nnnn3C3CCCCC3)C(C)C)cc2c1 (stereo not drawn)	-9.2	-9.3	12.6µM*	-16.5%	-4.3%	-11.2%
COC(=O)[C@H]1C[C@@H]1[C@H](NC(=O)c1cc(C)nn1C)c1ccccc1	-1.0	x	u	0.5%	0.7%	-5.9%
CSc1nc(-c2ccccc2)nn1C(=O)c1ccco1	-0.4	34.6	6.8%	-4.7%	2.8%	4.3%
CCC(C)/C(C)=N/NC(=O)c1ccc(COc2ccc(Cl)c(C)c2)cc1 (stereo not drawn)	-1.7	-134.0*	12.6µM*	-14.7%	-2.5%	-1.7%
O=C(CN1C(=O)NC2NC(=O)NC21)N/N=C/c1ccccc1F (stereo not drawn)	6.6	x	6.3%	x	x	10.1%
O=C1NN(C(=O)Nc2ccc(Br)cc2)C(c2ccccc2)C1c1ccccc1 (stereo not drawn)	x	x	x	x	x	-2.8%
CSc1ccc2c(c1)N(CC[C@H]1CCCCN1C)c1ccccc1S2	1.1	x	6.2%[20.9 µM]	-2.8%	-1.9%[25.6 µM]	2.7%[29.1 µM]
COC(=O)[C@@H]1CC[C@H](C)[C@@H](c2ccc(C)cc2)N1C(=O)c1ccc(/C=N\O[C@@H](C)CN2CCCc3nc(C)c(C)cc32)cc1	x	x	10.2%[13.5 µM]	x	x	4.7%[17.5 µM]
ClCc1nnc(-c2ccccc2)o1	-14.8	-1.3	7.94µM*	-15.4%	1.1%	-3.6%
CSc1ccc(/C=C2/C(C)=C(CC(=O)O)c3cc(F)ccc32)cc1	-11.2	x	-4.4%	-16.6%	-1.5%[0.00818 µM]	1.4%
CC(OCc1ccccc1)C(NC(=O)OC(C)(C)C)C(=O)NC1COC2CC(n3ccc(=O)[nH]c3=O)OC12 (stereo not drawn)	x	x	x	x	x	1.7%
COc1ccccc1OCCCOc1c(Cl)cc(C)cc1Cl	11.4	-1.6	-1.9%	14.1µM*	-1.5%	4.8%
CCNC(=S)NNC(=O)c1cc(Br)cs1	4.9	37.0	u	-22.9%	-6.1%	0.9%
C=CCNC(=S)Nc1cc(S(=O)(=O)N2CCOCC2)ccc1-n1cncn1	-3.3	35.3	4.47µM*	-11.0%	3.0%	-12.7%
Cc1nc(CSc2nsc(C)c2C#N)cs1	12.1	x	-15.1%	x	x	9.7%
Cc1cccc(OCCN2C(=O)C(=O)c3cc(C)ccc32)c1	4.7	x	0.631µM*	x	x	0.2%
N#Cc1c(-c2ccc(Cl)cc2)nc2n(c1=O)CCCS2	-2.4	u	u	-24.8%	-17.3%	0.4%
O=[N+]([O-])c1ccc2nc(SCc3ccccc3Cl)sc2c1	-26.8	99.3	u	-12.1%	-2.3%	-4.3%
O=C(CN1CCCCC1)N/N=C/c1cc2ccccc2nc1Cl	-4.3	x	-10.8%	x	x	-5.7%
NC(=O)c1ccc(C(F)(F)F)n(Cc2cccc(Cl)c2)c1=O	-9.9	-11.9	-7.7%	-18.3%	-13.1%	-6.8%
CC(C)C[C@H](NC(=O)CNC(=O)[C@@H]1CCCN1C(=O)[C@H](CCCNC(=N)N)NC(=O)[C@H](CC(=O)O)NC(=O)[C@@H](NC(=O)[C@H](CC(N)=O)NC(=O)[C@@H](NC(=O)[C@H](CC(=O)O)NC(=O)CNC(=O)[C@@H](NC(=O)[C@@H](NC(=O)[C@H](C)NC(=O)[C@@H](N)CCC(N)=O)[C@@H](C)O)C(C)C)C(C)C)[C@@H](C)O)C(=O)N[C@@H](CC(C)C)C(=O)N[C@@H](CC(=O)O)C(=O)N[C@@H](CC(C)C)C(=O)N[C@@H](CCCCN)C(=O)O	x	x	x	x	x	-8.3%
O=c1c2cn[nH]c2[nH]c(=S)n1-c1ccccc1	6.0	u	u	28.2µM*	-0.7%	-1.2%
SMILES	GLA inh pH 4.5	PNC inhibitor	ALDH1A1 inh	HPGD block	ALOX12 inhib	aGal spleen mod
COC(=O)c1ccc(C(=O)OC)c(NS(=O)(=O)c2ccc(NC(C)=O)cc2)c1	8.6	-9.1	u	u	-5.7%	15.1%
Cc1cc(SCC(=O)N/N=C/c2ccc(O)c(O)c2)c(C)cc1Br	-0.4	31.5	5.0%	2.82µM*	u	-10.9%
Cc1ccc2[nH]c(=O)c(CN(Cc3nnnn3Cc3ccccc3)C3CCCC3)cc2c1	0.1	27.7	20µM*	-12.2%	-12.3%	2.9%
COc1cc2nc(N3CCN(C(=O)OCc4ccccc4)C(C(=O)NC(C)(C)C)C3)nc(N)c2cc1OC (stereo not drawn)	4.7	x	u	u	x	14.7%
CCn1nnnc1NCc1ccc(N2CCCC2)cc1	6.2	21.1	35.5µM*	-13.0%	-3.4%	-7.4%
COc1ccc(C(C)=O)cc1CSc1nc(C)cc(C)n1	-5.4	x	u	x	x	0.5%
Cc1cc(NC(=O)CN2C(=O)CC(c3ccco3)Sc3ccccc32)no1 (stereo not drawn)	5.0	-22.9	14.1µM*	-5.0%	-7.8%	-0.6%
Cc1ccc(/C(N)=N/OC(=O)c2ccc(C)cc2Cl)cc1	1.3	1.7	-0.8%	u	1.8%	18.5%
O=C(Nc1cccc(S(=O)(=O)N2CCOCC2)c1)c1ccc2c(=O)n3c(nc2c1)CCCCC3	-1.1	x	5.62µM*	x	x	-2.5%
O=C(CSC(=S)N1CCOCC1)Nc1nc(=O)c2ccccc2s1	-0.3	25.3	6.31µM*	-21.6%	-4.5%	5.3%
CCOC(=O)c1sc(NC(=O)OC)c(C(=O)OC)c1C	-1.7	x	1.7%	x	x	8.6%
CCc1ccccc1NC(=O)CN1C(=O)C2CCCN2c2ncc(Cl)cc21 (stereo not drawn)	-8.5	u	17.8µM*	-9.8%	-5.4%	-9.1%
CC(NC(=O)c1ccco1)C(=O)OC(C)C(=O)NCc1ccccc1 (stereo not drawn)	2.4	x	4.2%	x	x	9.7%
C=CCn1c(SCC(=O)c2cccs2)nnc1-c1cccc(OC)c1	-1.6	12.8	u	20µM*	-14.8%	-8.9%
C=CCn1c(SCC(=O)O)nnc1-c1cccs1	-4.1	13.8	-0.2%	-22.3%	3.0%	-2.4%
CC(C)CCC[C@@H](C)[C@@H]1CC[C@H]2C3=CC=C4CC(O)CC[C@]4(C)[C@H]3CC[C@@]21C (stereo partly drawn)	x	x	x	x	x	-6.4%
CNS(=O)(=O)c1ccc(OC)c(-c2nnc3c4ccccc4c(C)nn23)c1	-25.1	u	u	15.8µM*	-0.6%	-0.8%
O=C(CSc1nnnn1-c1ccccc1F)NNC(=O)c1ccco1	6.5	x	14.1µM*	x	x	-1.9%
O=C(NC(=S)N1CCN(c2ccc([N+](=O)[O-])cc2)CC1)c1ccccc1F	-8.8	-22.9	25.1µM*	-18.4%	-7.1%	-7.4%
CCOC(=O)C1=C(C)Nc2ncnn2C1c1ccc(N(C)C)cc1 (stereo not drawn)	-7.4	14.3	17.8µM*	x	-3.3%	-2.1%
